Values joined by “and” are separate entries in the source; they are usually repeats but may differ in a detail not shown here. Identical values can stand only once.
Assays:
Type in all cases: functional
Plasmodium falciparum [1] = experiment: GSK_TCMDC: Inhibition of Plasmodium falciparum 3D7 in whole red blood cells, using parasite LDH activity as an index of growth. Test compounds present at 2uM
Plasmodium falciparum [2] = experiment: GSK_TCMDC: Inhibition of Plasmodium falciparum Dd2 in whole red blood cells, using parasite LDH activity as an index of growth. Test compounds present at 2uM
HepG2 = experiment: GSK_TCMDC: Percent inhibition of human HepG2 cell line. Test compounds present at 10uM.

SMILES | Inhibition (Plasmodium falciparum [1]) | Inhibition (Plasmodium falciparum [2]) | Inhibition (HepG2)
O=C(/C=C/c1cc(C(F)(F)F)ccc1F)N1CCC(CN2CCC(c3c[nH]c4ccccc34)CC2)CC1 | 96% | 14% | 22%
COCCNCc1cccc(-c2ccc(CN(C(=O)NC3CCCCC3)C3CCN(Cc4ccccc4)CC3)cc2)c1.O=C(O)C(F)(F)F | 100% | 31% | 32%
CC(Cc1ccc(SC(C)C)cc1)NCC(O)c1cccc(Cl)c1.Cl (stereo not drawn) | 99% | 97% | 5%
O=C(/C=C/c1ccc(Cl)c(Cl)c1)N1CCC(CN2CCC(c3c[nH]c4cc(C(F)(F)F)ccc34)CC2)CC1 | 99% | 38% | 6%
COc1ccc(C(=O)C2CC2CN2CC=C(c3c(C)[nH]c4ccccc34)CC2)cc1 (stereo not drawn) | 96% | 94% | 16%
S=C(Nc1ccccc1Cl)NC1CCC(CN2CCC(c3c[nH]c4ccccc34)CC2)CC1 (stereo not drawn) | 90% | 12% | 31%
CCCCCCCc1cc(O)c2c3c(c(=O)oc2c1)CN(C)CC3 | 97% | 100% | 0%
CCCC(=O)c1c(O)c2ccccc2oc1=O | 93% | 1% | 11%
Cl.N[C@@H](CCN1CCC(c2cccc(O)c2)CC1)Cc1ccc(F)c(F)c1 | 92% | 0% | 25%
CN(CC(=O)N1CCN(S(=O)(=O)c2cccc(Cl)c2)CC1CN1CCCC1)c1ccc(Cl)c(Cl)c1 (stereo not drawn) | 89% | 32% | 32%
CC(=O)Nc1ccc2[nH]cc(C3CCN(CC4CCC(NC(=O)/C=C/c5ccc(Cl)c(Cl)c5)CC4)CC3)c2c1 (stereo not drawn) | 100% and 90% | 99% and 59% | 10% and 18%
